From PubChem BioAssay (NCATS) come the findings set out here.

“And” between values parts separate entries of the source, which are not always exact repeats. Equal entries are not always repeated. Records with an inconclusive call do not appear. The source made the active and inactive calls. Calls follow the shape of the dose curve; as a rule, active = well fitted curve in the direction sought with a large enough effect; inconclusive = small, poorly fitted or top-dose-only effect, or another doubt; inactive = no such curve, though single readings can be large; an effect the other way counts as inactive or inconclusive.

Test [1] concerns Zika virus NS2B-NS3 protease (linked construct). In words: Primary screen NINDS Rhodamine qHTS for Zika virus inhibitors (AID 1347160). Also: nearly all actives have a fitted effect of over 55% in size. Also: potency is read from the fitted curve at half-maximal effect. The essentials:
(§1)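 Each compound, titrated, sat 15 min with 25 nM linked protease before 1.5 microM Rhodamine110 substrate went in. Fluorescence gain over the next 15 min, in pH 8.0 Tris with Tween 20, gave Hill-fitted curves.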
On the technique in general: In qHTS, concentration-response curves come from the screen itself.

For test [2], the system named is Zika virus NS2B-NS3 protease. In words: Primary screen GU AMC qHTS for Zika virus inhibitors (AID 1347154). Also: nearly all actives have a fitted effect of over 70% in size. The essentials:
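Fluorogenic AMC-substrate cleavage by noncovalent NS2B-NS3 protease complex (25 nM, pH 8.0 Tris buffer with Tween 20) followed for 15 minutes at room temperature (~20% conversion). Percent inhibition from ex340/em450 signal change, fitted by 4-parameter Hill equation.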

Test [3] can be described thus: qHTS of pediatric cancer cell lines to identify multiple opportunities for drug repurposing: Primary screen for NB1643 cells (AID 1347099). Also: nearly all actives have a fitted effect of over 50% in size. The essentials: (§2)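 Plated cells (500-1,000 per well, growth media) were allowed to settle for 5 hours, treated with compound dilutions for 48 hours, then lysed with CellTiter-Glo for 15 min at room temperature before luminescence reading.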

Test [4] in a line: qHTS of pediatric cancer cell lines to identify multiple opportunities for drug repurposing: Primary screen for LAN-5 cells (AID 1347100). The essentials:
(§3)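 Cells (500-1,000/well) rested 5 h, then received compounds for 48 h; metabolically active cells were measured by CellTiter-Glo luminescence. Final concentrations spanned up to 46 µM (MIPE, 11-point) or 0.59 nM-46 µM (NPC, 8-point) in primary screens, 11-point in follow-ups.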

Test [5] is described as follows: qHTS of pediatric cancer cell lines to identify multiple opportunities for drug repurposing: Primary screen for BT-12 cells (AID 1347101). Also: nearly all actives have a fitted effect of over 25% in size. The gist of the method: as §3
A short description of test [6]: qHTS of pediatric cancer cell lines to identify multiple opportunities for drug repurposing: Primary screen for Rh18 cells (AID 1347102). Also: nearly all actives have a fitted effect of over 65% in size. The gist of the method: as §3
A short description of test [7]: qHTS of pediatric cancer cell lines to identify multiple opportunities for drug repurposing: Primary screen for RD cells (AID 1347104). Also: nearly all actives have a fitted effect of over 55% in size. The gist of the method:
as §2

Test [8] is described as follows: qHTS of pediatric cancer cell lines to identify multiple opportunities for drug repurposing: Primary screen for MG 63 (6-TG R) cells (AID 1347105). Also: nearly all actives have a fitted effect of over 50% in size. The essentials:
as §2

Test [9] can be described thus: qHTS of pediatric cancer cell lines to identify multiple opportunities for drug repurposing: Primary screen for control Hh wild type fibroblast cells (AID 1347106).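 Also: series mostly up to about 46 µM; a drop in luminescence marks cytotoxicity and a rise apparent proliferation; nearly all actives have a fitted effect of over 55% in size.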 The essentials: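 Cells (500-1,000/well) in growth media were settled 5 h at 37 degrees C, then given compounds for 48 h. Viability was read as CellTiter-Glo luminescence. Primary runs used MIPE at 11 points (0.78 nM-46 µM) and NPC at 8 points (0.59 nM-46 µM); follow-ups used 11 points.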

Test [10] can be described thus: qHTS of pediatric cancer cell lines to identify multiple opportunities for drug repurposing: Primary screen for Rh30 cells (AID 1347107). Also: series mostly up to about 46 µM; nearly all actives have a fitted effect of over 75% in size. The essentials: as §3
Test [11] in a line: qHTS of pediatric cancer cell lines to identify multiple opportunities for drug repurposing: Primary screen for Rh41 cells (AID 1347108).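 Also: series mostly up to about 46 µM; luminescence drop marks cytotoxic hits; nearly all actives have a fitted effect of over 70% in size.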 The essentials: as §2
The target of the next test is Furin (Homo sapiens) (UniProt P09958). In words: Furin counterscreen qHTS for Zika virus inhibitors (AID 1347149).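 Also: purified recombinant full-length human furin enzyme at 5 nM; fluorescence gain from furin cutting a BOC-RVRR-AMC peptide substrate over 15 min; top concentration of the series differs between compounds; nearly all actives have a fitted effect of over 70% in size.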 The gist of the method: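 Counterscreen measures cleavage of 2 microM BOC-RVRR-AMC, below its ~15 microM Km, by 5 nM full-length human furin at pH 7.0 after a 15-min compound preincubation. Inhibition derives from the 15-min fluorescence increase at 37C.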
On the technique in general: The purpose of a counterscreen is to sort out artefacts and off-target activity.

Test [12] has as its system Zika virus NS2B-NS3 protease (unlinked). In words: Optimization of GU AMC qHTS for Zika virus inhibitors: Unlinked NS2B-NS3 protease assay (AID 1347151). Also: series mostly up to about 52 µM; nearly all actives have a fitted effect of over 80% in size. The gist of the method: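 Fluorescence gain (340/450 nm) over 15 min at room temperature, ~20% conversion, gave percent inhibition fitted to a 4-parameter Hill equation; enzyme was unlinked NS2B-NS3 (25 nM final), pH 8.0 Tris buffer.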

The nature of test [13]: ZIKV-mCherry secondary qHTS for Zika virus inhibitors (AID 1347158). Also: top concentration of the series differs between compounds. The essentials:
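Read-out is percent infection: mCherry-positive Vero cells (nuclear-proximal intensity >450 RFU, 3 SD above negative controls) counted by high-content imaging of Hoechst-stained, PFA-fixed wells after 48-72 h with ZIKV-mCherry at MOI 1 and compound.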

For test [14], the system named is Zika virus NS2B-NS3 protease (linked construct). The test can be described thus: Confirmatory screen NINDS AMC qHTS for Zika virus inhibitors (AID 1347152). Also: potency is read from the fitted curve at half-maximal effect; nearly all actives have a fitted effect of over 70% in size. To be noted: Purified linked NS2B-NS3, AMC substrate fluorescence. The gist of the method: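 IC50s from 4-parameter Hill fits of percent inhibition, based on AMC fluorescence gain (340/450 nm) over 15 min with 10 microM Bz-Nle-KRR-AMC. Enzyme: 1 nM linked NS2B-NS3 in Tris-HCl pH 8.0; 15-min compound preincubation.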

Test [15] in a line: Confirmatory screen GU Rhodamine qHTS for Zika virus inhibitors qHTS (AID 1347157). The gist of the method: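 A qHTS format was used, with compound concentrations ranging up to 114 microM. Each compound was preincubated with 25 nM NS2B-NS3 protease, and the substrate was then added at 1.5 microM. Curves were fitted with a 4-parameter Hill model.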
A short description of test [16]: Confirmatory screen NINDS Rhodamine qHTS for Zika virus inhibitors (AID 1347161). Also: potency is read from the fitted curve at half-maximal effect; nearly all actives have a fitted effect of over 60% in size. The essentials:
as §1

Furin (Homo sapiens), sequence (P09958 whole entry, looked up): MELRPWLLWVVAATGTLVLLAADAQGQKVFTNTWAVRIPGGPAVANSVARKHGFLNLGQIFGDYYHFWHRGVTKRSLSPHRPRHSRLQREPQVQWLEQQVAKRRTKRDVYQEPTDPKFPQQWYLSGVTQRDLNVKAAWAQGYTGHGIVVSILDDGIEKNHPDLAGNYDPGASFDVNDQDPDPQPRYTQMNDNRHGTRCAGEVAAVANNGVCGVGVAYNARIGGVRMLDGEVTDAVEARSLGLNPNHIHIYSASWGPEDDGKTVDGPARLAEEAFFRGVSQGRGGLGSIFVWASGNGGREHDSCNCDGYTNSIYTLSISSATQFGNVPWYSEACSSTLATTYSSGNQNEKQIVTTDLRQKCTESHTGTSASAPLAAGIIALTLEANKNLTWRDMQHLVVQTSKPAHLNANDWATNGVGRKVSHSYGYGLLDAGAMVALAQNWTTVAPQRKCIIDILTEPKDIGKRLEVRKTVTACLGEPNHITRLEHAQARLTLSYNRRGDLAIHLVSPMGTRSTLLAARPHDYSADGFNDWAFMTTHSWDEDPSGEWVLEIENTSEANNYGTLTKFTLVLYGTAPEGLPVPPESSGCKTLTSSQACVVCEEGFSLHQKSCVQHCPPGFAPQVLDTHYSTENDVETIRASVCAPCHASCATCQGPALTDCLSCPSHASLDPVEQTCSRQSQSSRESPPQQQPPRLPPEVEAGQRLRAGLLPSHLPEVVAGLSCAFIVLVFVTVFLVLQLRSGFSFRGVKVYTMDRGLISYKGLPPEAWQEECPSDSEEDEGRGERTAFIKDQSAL

For the compound `CC1CC(OC(=O)C(O)c2ccccc2)CC(C)(C)C1` (stereo not drawn), the Potency entry in test [1] was “inactive”.

As to `CCN(CC)CCOCCOC(=O)C(CC)(CC)c1ccccc1`, the Potency entry in test [1] was “inactive”.

As for `COC(=O)C(CN)c1c[nH]c2ccc(OC)cc12` (stereo not drawn), the outcome in test [2] was inactive.

On to `COc1ccc2nc(NC(=O)Nc3ccccc3)sc2c1`, for which the call in test [3], in [4], in [5], in test [6], in [7] and in test [8] was inactive. The result in test [9], in test [10], in test [11] and in [2] was inactive.

Consider `CCOC(=O)C1=C(COCCN)NC(C)=C(C(=O)OC)C1c1ccccc1Cl` (stereo not drawn), for which, in [2], the compound was called inactive.

As for `C[C@H]1O[C@@H](O[C@H]2[C@@H](O)C[C@H](O[C@H]3[C@@H](O)C[C@H](O[C@H]4CC[C@@]5(C)[C@H](CC[C@@H]6[C@@H]5C[C@@H](O)[C@]5(C)[C@@H](C7=CC(=O)OC7)CC[C@]65O)C4)O[C@@H]3C)O[C@@H]2C)C[C@H](O)[C@@H]1O`, the compound was classed as inactive with Furin (Homo sapiens). Further, the Potency result in [12] and in test [1] was “inactive” in each case.

As for `Cc1cc(-c2ccc(N=Nc3ccc4c(S(=O)(=O)O)cc(S(=O)(=O)O)c(N)c4c3O)c(C)c2)ccc1N=Nc1ccc2c(S(=O)(=O)O)cc(S(=O)(=O)O)c(N)c2c1O`, the compound was called inactive (with Furin (Homo sapiens); in [13]).

As to `O=C(O)Cc1cc(I)c(Oc2ccc(O)c(I)c2)c(I)c1`, the result with Furin (Homo sapiens) was inactive. Also, the Potency in test [14] was 15600 nM (active); in [15], 2.21 µM (active) and 10 µM (active); in test [1], 3160 nM (active); in [16], 2.21 µM (active) and 7.94 µM (active).

For the compound `Cc1cc(-c2ccc(N=Nc3c(S(=O)(=O)O)cc4cc(S(=O)(=O)O)cc(N)c4c3O)c(C)c2)ccc1N=Nc1c(S(=O)(=O)O)cc2cc(S(=O)(=O)O)cc(N)c2c1O`, the Potency in [15] and in test [16] was 2.24 µM (active) each time. Moreover, the compound was called inactive in test [13].

For the compound `CC(=O)Oc1cccc2c1C(=O)c1c(OC(C)=O)cc(C(=O)O)cc1C2=O`, the call in test [5], in test [6], in test [7], in test [9], in test [10] and in test [11] was inactive.
